ADAM10 inh: human ADAM10 inhibitors, primary screen, biochemical, QFRET, HTS; recombinant ADAM10, EDANS/DABCYL FRET peptide cleavage, 3 h; inhibition, % at 7 µM; Disintegrin and metalloproteinase domain-containing protein 10 (Homo sapiens), O14672; hit rate 0.62% among 370,000;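 active = inhibition above a per-campaign cutoff equal to the mean of compounds falling between control-based bounds plus 3 SD, cut at about 20% in these data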;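 also: 0% = DMSO wells while the 100% control is not disclosed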
sPLA2-III inh: human group III sPLA2 inhibitors, primary screen, biochemical, QFRET, BODIPY PC-A2 liposome substrate. Group 3 secretory phospholipase A2 (Homo sapiens), Q9NZ20. QFRET BODIPY PC-A2 liposome hydrolysis, fluorescence. inhibition, % at 12.2 µM. hit rate 0.56% among 370,000. AID 743126, 2013;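 active = inhibition above mean plus 3 SD of compounds lying within the high and low control bounds, cut at about 19% in these data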;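 also: 0% = median of test compound wells and 100% = no enzyme DMSO wells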
PLCb3 inh: human PLC-beta3 inhibitors, primary screen, biochemical, fluorescence. 1-phosphatidylinositol 4,5-bisphosphate phosphodiesterase beta-3 (Homo sapiens), Q01970. Purified PLC-beta3, fluorogenic substrate. inhibition, % at 12.2 µM. hit rate 0.18% among 370,000. AID 720704, 2013; in the data active = inhibition above about 11%;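 also: 0% = median of compound wells on plate and 100% = full blocker control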
proKLK7 act: proKLK7 zymogen activators, primary screen, biochemical, fluorescence intensity; purified proKLK7, EDANS-DABCYL substrate fluorescence; 100% is mature enzyme control, 0% vehicle; activation, % at 7 µM; hit rate 0.9% among 370,000; AID 652039, 2013;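 active = activation above the mean of all tested compounds plus 3 SD, computed per campaign excluding outliers beyond control limits, cut at about 13% in these data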
PLCg1 inh: PLC-gamma1 enzyme inhibitors, primary screen, biochemical, fluorescence, purified enzyme; 1-phosphatidylinositol 4,5-bisphosphate phosphodiesterase gamma-1 (Homo sapiens), P19174; fluorogenic substrate; inhibition, % at 12.2 µM; hit rate 0.84% among 370,000
ADAM17 inh: ADAM17 inhibitors, primary screen, biochemical, QFRET. recombinant ADAM17, EDANS/DABCYL FRET peptide cleavage. inhibition, % at 6.95 µM. hit rate 0.83% among 370,000;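 active = inhibition above the mean of compounds lying between control limits plus 3 SD, set per campaign, cut at about 8.5% in these data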;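 also: 0% = DMSO-only wells as the low control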
ADAM10 counter: ADAM10 inhibitors, counter-screen for ADAM17 exosite inhibitor project, biochemical, FRET, human ADAM10; AID 743256, 2014; shares compounds with ADAM17 inh; hit rate 47% among 2,900; inhibition, % at 6.95 µM; recombinant ADAM10, EDANS/DABCYL FRET peptide cleavage, 3 h;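 active = mean inhibition over the triplicate runs exceeds the activity threshold set in the earlier primary screen, cut at about 20% in these data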;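 also: 0% = DMSO wells and 100% = marimastat wells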
ADAM17 confirm: ADAM17 inhibitors, hit retest, confirmation, biochemical, QFRET peptide cleavage. shares compounds with ADAM17 inh. recombinant ADAM17, EDANS/DABCYL QFRET peptide cleavage. inhibition, % at 6.95 µM. hit rate 65% among 2,900. AID 743257, 2014;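 active = mean inhibition across replicates above the hit cutoff set in the primary screen, cut at about 8.5% in these data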;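 also: 0% = DMSO wells and 100% = marimastat wells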
PLCg1 ctr: PLC-gamma1 enzyme inhibitors, counter-screen for PLC-beta3 inhibitor project, biochemical, fluorescence. purified PLC-gamma1, fluorogenic substrate. inhibition, % at 12.3 µM. AID 743258, 2014. hit rate 3.1% among 3,300. shares compounds with PLCg1 inh
PLCb3 confirm: PLC-beta3 inhibitor confirmation, biochemical, fluorescence, purified enzyme | shares compounds with PLCg1 inh | AID 743261, 2014 | hit rate 1% among 3,300 | fluorogenic substrate fluorescence | inhibition, % at 12.3 µM; in the data active = inhibition above about 11%
An asterisk follows results filed as active; . = no result given. Sampled rows, rich in hits. Any-hit rate of the full collection: about 3.4%. Rule as the data show it, unless noted: active = inhibition above about 9.5%; inactive = the rest.

SMILES	ADAM10 inh	sPLA2-III inh	PLCb3 inh	proKLK7 act	PLCg1 inh	ADAM17 inh	ADAM10 counter	ADAM17 confirm	PLCg1 ctr	PLCb3 confirm
CCC/C(O)=C1\C(=O)CCCC1=NC(C)C(=O)O (stereo unspecified)	6	-1	7	0	9.8*	10*	10	7	-8	-2
CCOC(=O)NC(Nc1ccc(C)cn1)(C(F)(F)F)C(F)(F)F	1	11	-2	0	-1	-5	.	.	.	.
Cc1ccc(NC(=O)C2(C)CCN2C(=O)CCC2CCCC2)cc1C (stereo unspecified)	-8	-2	-6	0	-1	-2	.	.	.	.
N#Cc1c(-c2ccccc2)cc(-c2ccccc2)[nH]c1=O	-112	-5	-40	-3	-23	-45	.	.	.	.
OC(COc1ccc(OCc2ccccc2)cc1)CN1CCOCC1 (stereo unspecified)	10	-11	9	0	9.7*	10*	6	4	-3	2
CCOC(=O)NCc1ccc(S(=O)(=O)Nc2ccc(C)cc2)cc1	14	-8	4	0	13*	11*	5	4	-7	-4
Cc1c(C(=O)NCc2ccccc2)oc2ccc(S(=O)(=O)N3CCC4(CC3)OCCO4)cc12	12	-16	1	1	10*	9.6*	4	6	-7	-2
COC(=O)C1=C(C)N(C)C(=NCc2cc(OC)c(OC)c(OC)c2)NC1c1cccc(F)c1 (stereo unspecified)	0	-5	3	0	2	0	.	.	.	.
CCNC(=O)N1CCN(c2ccc(N3CCN(Cc4ccccc4)[C@@H](C)C3)c(C)c2)[C@@H](C)C1	-7	18	-3	0	1	-4	.	.	.	.
COC(=O)[C@]12C[C@H](CC(=O)NCc3ccc(C)o3)C(=O)N(Cc3ccccc3)C1=C[C@H](C1CCCC1)O[C@@H]2C	9	-14	12*	0	7	12*	10	7	-8	-4
Cc1onc(-c2ccc(Cl)cc2)c1-c1ccn(S(=O)(=O)c2ccccc2)n1	17	8	0	0	10*	14*	11	10*	-3	-1
COC(=O)[C@]12C[C@H](CC(=O)NCCCCc3ccccc3)C(=O)N(Cc3cccc4ccccc34)C1=C[C@H](C(C)C)O[C@@H]2C1CC1	6	-11	2	-1	13*	9.6*	12	12*	-1	-6
CCOc1ccc(CCNC(=O)COC(=O)c2cccc(N(C)C)c2)cc1OCC	-17	-6	-79	1	-70	-4	.	.	.	.
Cc1nn(C)c2nc(-c3cccs3)cc(C(F)(F)F)c12	-21	3	-4	-3	-6	-8	.	.	.	.
COc1cccc(C(=O)N/N=C/c2ccc(OC3CSC3)cc2)c1	12	6	2	1	10*	9.2*	-3	-1	-1	0
CC(C)(C)n1nc(C2CC2)cc1NC(=O)Nc1ccccc1	-10	9	1	0	1	-5	.	.	.	.
